Test results: PubChem BioAssay AID720566 (Broad Institute, 2013)
Potency and affinity values are given separately. The source made the active and inactive calls.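 The calls were made as follows: active = in all runs, an absorbance decrease of 25% or more of the average positive control decrease; inconclusive = runs conflict, with both active and inactive results; inactive = all runs inactive, opposite-direction effects included.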

Molecular target: Protein disulfide-isomerase A6 (Homo sapiens) (UniProt Q15084)
Assay: inhibitors of ERp5-mediated insulin aggregation, dose response, biochemical, turbidity, absorbance 650 nm, cherry-picked samples (AID 720566);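 also: negative values mean less insulin aggregation so ERp5 inhibition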
Details: Recombinant ERp5 insulin aggregation; series mostly up to 35 µM; activity change, negative = inhibition: at the top concentration

Sequence of Protein disulfide-isomerase A6 (Homo sapiens) (Q15084 whole entry, looked up): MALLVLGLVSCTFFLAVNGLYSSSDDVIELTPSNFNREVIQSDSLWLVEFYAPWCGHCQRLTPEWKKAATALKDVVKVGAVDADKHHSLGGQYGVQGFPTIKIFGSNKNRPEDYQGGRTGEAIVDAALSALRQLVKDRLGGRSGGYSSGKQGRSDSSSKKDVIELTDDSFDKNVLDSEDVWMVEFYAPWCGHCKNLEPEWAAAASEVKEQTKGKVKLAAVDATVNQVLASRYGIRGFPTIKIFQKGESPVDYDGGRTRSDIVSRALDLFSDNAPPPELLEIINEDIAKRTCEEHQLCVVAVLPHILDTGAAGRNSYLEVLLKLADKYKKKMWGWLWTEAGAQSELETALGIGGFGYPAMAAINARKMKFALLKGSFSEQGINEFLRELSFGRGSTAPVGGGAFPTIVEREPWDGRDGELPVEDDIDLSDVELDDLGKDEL

Q: C[C@H](CO)N1C[C@H](C)[C@@H](CN(C)C(=O)Oc2ccc3ccccc3c2)OCc2cn(nn2)CCCC1=O was tested. Which “activity change, negative = inhibition” value did it give?
A: -4.28% (inactive)

Q: How did the “activity change, negative = inhibition” value turn out when CCn1nc(/C=C/c2ccccc2)nc2c(=O)n(C)c(=O)nc1-2 was run?
A: -22% (inactive)

Q: Cc1cc(OCC(=O)NCc2ccc(S(N)(=O)=O)cc2)c2c3c(c(=O)oc2c1)CCC3 was tested. Which “activity change, negative = inhibition” value did it give?
A: 9.4% (inactive)

Q: How did the “activity change, negative = inhibition” value turn out when COc1ccc(C#Cc2ccc([C@H]3[C@H](CO)N4CCCCN(C(=O)Cc5cccnc5)C[C@@H]34)cc2)cc1 was run?
A: -9.93% (inactive)
